IP6K1 inhibitor: inhibitors of human IP6K1 | IP6K1 kinase, ADP-Glo luminescence, 2 h; hits give low values | activity change, % (series mostly up to about 58 µM) | AID 1645851 | 0.81% of 140,000 active | Q92551; in the data active = activity change below about -25%; also: % is scaled to controls: 0 for no effect and ±100 for the full control effect
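ADP-Glo luminescence measures ADP made by human IP6K1 during a 2 h RT reaction with ATP/IP6 (mix at 1.3 mM/130 uM); top library doses 57.5 and 19.1 uM final.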
HEK293 viab: counter-screen for SNCA expression inhibitors: cell viability | 0.12% of 150,000 active | AID 1671193 | HEK-293-SNCA-luc viability, GF-AFC fluorescence, 24 h | Potency, µM (titrated, usually from 57.1 µM), inactives show at the top dose activity change, negative = cytotoxicity, hits mostly cytotoxic;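 also: potency is read from the fitted curve at half-maximal effect; 0% = DMSO-treated cells and -100% = medium-only wells without cells; nearly all actives have a fitted effect of over 30% in size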
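Cytotoxicity counterscreen: after 24 h compound treatment of genome-edited SNCA-luciferase HEK-293 cells, live-cell protease substrate GF-AFC read by fluorescence after 30 min; activity scaled between DMSO (0%) and medium-only (-100%), curves Hill-fitted.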
SNCA expr inh: reduces expression of the alpha-synuclein gene | HEK-293 SNCA-luciferase knock-in, luminescence, 24 h | Potency, µM (highest dose often 57.2 µM), for inactives: at the highest dose activity change, negative = inhibition, actives largely listed as inhibitors | 0.17% of 140,000 active;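 also: potency is read from the fitted curve at half-maximal effect; plate controls were DMSO cells for no effect and cell-free wells for full effect; nearly all actives have a fitted effect of over 45% in size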
KDM5B inhibitor: blocks human KDM5B histone demethylase activity | KDM5B demethylase, FDH-coupled NADH fluorescence (FDH is formaldehyde dehydrogenase) | AID 1347165 | 2.6% of 220,000 active | Potency, µM (series often up to 57.7 µM), most hits filed as inhibitors | Q9UGL1; also: potency is read from the fitted curve at half-maximal effect; 0% is about no effect; nearly all actives have a fitted effect of over 70% in size
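Here, H3K4me3 peptide (12.5 µM in substrate mix) is demethylated by KDM5BΔAP, 200 nM final, after 10 min compound exposure. Formaldehyde product is coupled through FDH (0.25 U/mL in mix) to NADH fluorescence; 30-min ΔRFU feeds dose-response curves.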
An asterisk follows results filed as active; i = inactive; ? = inconclusive; nt = not tested or not shown; [ ] = remark or other dose. Only some compounds are listed: those with a hit (about 3% of all), similar ones and a draw of the others. Unless noted, calls follow the shape of the dose curve; as a rule, active = well fitted curve in the direction sought with a large enough effect; inconclusive = small, poorly fitted or top-dose-only effect, or another doubt; inactive = no such curve, though single readings can be large; an effect the other way counts as inactive or inconclusive.

SMILES	IP6K1 inhibitor	HEK293 viab	SNCA expr inh	KDM5B inhibitor
O=C(NCCn1ccn2nc(-c3ccc(F)cc3)cc2c1=O)c1n[nH]c2c1CCCC2	-1.9	-5.0%	54.4%	?
COc1ccc(-c2ccc3c(c2)C(=O)N2CC[C@H](NS(=O)(=O)c4cccs4)[C@H]2C(=O)N3)cc1	-7.3	-16.4%	-12.9%	22.4µM*
COc1nccnc1NC1CCN(C(=O)c2ccco2)CC1	9.8	2.6%	3.0%	25.1µM*
CN(C)CCNC(=O)CCC[C@@H]1[C@H]2CCCN3CCC[C@@H](CN1C)[C@@H]23	-4.8	-6.9%	?	i
Cn1ncc2c(C(=O)N3CCN(Cc4ccccc4)CC3)cc(-c3ccc(Cl)nc3)nc21	-3.9	-8.8%	6.1%	nt
NC(N)=Nc1nc(=O)c2ccccc2s1	nt	nt	nt	i
CN1CCCC2(C1)CN(C)c1ccc(C(=O)NCCOc3ccccc3)cc12 (stereo unspecified)	-0.5	3.7%[87.6 µM]	-2.2%[87.6 µM]	39.8µM*
Cc1ccc(NC(=O)Cn2ccn3nc(-c4ccc(F)cc4)c(CO)c3c2=O)c(C)c1	-5.1	-9.7%	-26.4%	?
CC1OC2OC3C(OCC(O)C3O)OC(=O)C34CCC(C)(C)CC3C3=CCC5C6(C)CC(O)C(OC7OC(CO)C(O)C(O)C7OC7OCC(OC(=O)CC(C)(O)CC(=O)OC1C(OC1OCC(O)C(O)C1O)C2O)C(O)C7O)C(C)(CO)C6CCC5(C)C3(C)CC4O (stereo unspecified)	10.5	5.19µM*	nt	nt
O=C(NC1CCCC1)C1CCCN(c2nccc(Nc3ccccc3F)n2)C1 (stereo unspecified)	7.6	-11.3%[12.5 µM]	-26.1%	nt
COc1ccc(-c2cc(C(=O)Nc3cccc(F)c3)c3cnn(C)c3n2)cc1	6.6	nt	nt	nt
COc1ccccc1-c1cnc(Nc2cccnc2OC)c2c1CCO2	25.7	-14.4%[87.6 µM]	9.7%[87.6 µM]	35.5µM*
CCNC(=O)c1cc(NC(=O)C(C)C)cc2nc(C)ccc12	30.1	3.8%	-14.0%	25.1µM*
O=C(c1ccc2oc(-c3ccncc3)nc2c1)N1CCCCC1	-9.6	2.2%	15.8%	nt
Cc1ccc(-c2csc(Nc3ccc(O)cc3)n2)cc1C	nt	nt	nt	i
COCCn1c(=O)c2c(n1Cc1ccccc1)CN(Cc1cccnc1OC)CC2	1.6	-6.7%[87.6 µM]	52.8%[87.6 µM]	35.5µM*
CC(C)c1noc(-c2cn(C3CCN(C(=O)c4cccc5[nH]ccc45)CC3)nn2)n1	12.3	3.4%	-9.1%	28.2µM*
Cn1ccc2c(C(=O)NCc3cccnc3)nc(-c3ccncc3)cc21	21.7	7.2%[87.6 µM]	36.9%[87.6 µM]	i
COCC(=O)NC1CCN(Cc2cccc(-c3cccs3)c2)CC1	7.8	0.7%[12.5 µM]	?	nt
COc1cccc(-c2ccc(CN3CCCC(NC(=O)N(C)C)C3)cc2)c1 (stereo unspecified)	-4.6	9.3%	48.2%	nt
COCCN1CC2(CCC1=O)CCN(C(=O)C(C)SC)CC2 (stereo unspecified)	-0.2	2.6%	-4.9%	i
Cc1cn2nc(C(=O)NC3CCc4ccccc43)cc2c(N2CCCC2)n1 (stereo unspecified)	-2.7	1.5%	7.9%	14.1µM*
COc1ccc(-c2ccnc3nc(CCc4ccc(OC)c(OC)c4)nn23)cc1	-11.0	-5.6%	4.9%	25.1µM*
CC1(C)[C@H]2CC[C@@H](CNC(=O)c3cccc4[nH]ccc34)[C@@H]1C2	9.5	0.3%[87.6 µM]	-27.0%[87.6 µM]	31.6µM*
Cc1cn2nc(C(=O)Nc3ccccc3)cc2c(N(C)Cc2ccccc2)n1	-12.7	4.9%	60.4%	28.2µM*
SMILES	IP6K1 inhibitor	HEK293 viab	SNCA expr inh	KDM5B inhibitor
COCCN1C(=O)C(=O)/C(=C(/O)c2ccc(OC)cc2C)C1c1ccncc1 (stereo unspecified)	nt	nt	nt	i
Cc1cc2c(-c3cccc(OC(C)C)c3)nc(-c3c(C)noc3C)cc2[nH]1	-19.3	?	-1.7%[87.6 µM]	15.8µM*
CCN1CCN(CCNC(=O)c2cn3ccnc(-c4ccc(OC)cc4)c3n2)CC1	21.4	-0.4%	21.4%	28.2µM*
COc1nccnc1NC1CCN(C(=O)c2ccc3nc[nH]c3c2)CC1	-4.6	4.1%	5.7%	28.2µM*
CCc1cccc2c(C(CC(=O)NCCc3ccc(OC)c(OC)c3)c3cccc(F)c3)c[nH]c12 (stereo unspecified)	-3.4	-20.7%	?	i
Cn1cc(-c2nc(N3CCOCC3)cc3c2CN(CC2CC2)C3=O)cn1	10.2	14.6%[87.6 µM]	14.6%[87.6 µM]	i
COc1ccc(-n2c(=O)c3c(n2Cc2ccccc2)CN(Cc2ccc(F)cc2)CC3)cc1	4.1	?	-6.7%	i
COc1cccc(C(=O)NCCn2ccn3nc(-c4ccc(C)c(C)c4)cc3c2=O)c1OC	-12.2	-6.7%	50.3%	35.5µM*
CC(=O)N1CCC(Cc2noc(-c3ccccc3)n2)C1 (stereo unspecified)	-2.9	-7.1%	33.4%	i
CC(C)CC(=O)Nc1n[nH]c2c1CN(C(=O)C1CCN(C)CC1)C2(C)C	5.2	?	0.541µM*	nt
O=C(NCc1ccc(Cl)cc1)c1ccn2nccc2c1	-13.0	6.5%[87.6 µM]	25.4%[87.6 µM]	35.5µM*

Bioassay records as filed in PubChem.
